Only some compounds are listed: those with a hit (about 12% of all), similar ones and a draw of the others.
Cav32 inh: human Cav3.2 channel inhibition, primary screen | O95180 | Cav3.2-expressing cells, Fluo-4 calcium fluorescence FDSS; stronger effect = lower value | B-score at 10 µM | 4% of 100,000 active | AID 449739;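 active = single-dose well whose peak fluorescence ratio is a statistical outlier from its plate by either plate-standardised score or position-corrected B-score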
D1 allo mod: allosterically modulates the human D1 dopamine receptor; P21728; HEK293 D1, CRE-luciferase, dopamine EC30 potentiation; actives deviate in either direction; 5.9% of 58,000 active; AID 641; B-score at 10 µM;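 active = luminescence count or its row- and column-corrected plate score outside the 99.7% band of the plate's sample wells, on either side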
PostGolgi ctrl: yeast control strain growth, post-Golgi counter-screen; AID 738; efflux-deficient yeast background strain, growth absorbance A615, 16 h; 5% of 98,000 active; inhibition, % at 10 µM
hDAT+cocaine: changed human dopamine transporter uptake under cocaine IC80; Q01959; LLC-PK1 hDAT cells, [14C]-dopamine uptake with cocaine IC80; actives deviate in either direction; B-score at 10 µM; 1.3% of 110,000 active; AID 449768;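 active = Z score or B-score, a plate-position-corrected score, falls beyond the plate's 99.7% confidence bounds, in either direction; inactive = both scores lie inside the 99.7% bounds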;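 also: scored against the spread of the other compound wells on the same plate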
PostGolgi yeast: growth inhibition of a yeast mutant, post-Golgi transport screen | 0.9% of 98,000 active | post-Golgi transport phenotypic cell assay | inhibition, % at 10 µM;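 also: yeast cells grown in 1536-well plates; yeast grown about 18 h at 30C before absorbance read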
PLAP activator: activators of human placental alkaline phosphatase. 1.2% of 96,000 active. P05187. activation fold at 20 µM. purified PLAP enzyme, luminescent substrate read-out; stronger effect = higher value; in the data active = activation fold above about 2
Target sequence (P05187 whole entry, looked up): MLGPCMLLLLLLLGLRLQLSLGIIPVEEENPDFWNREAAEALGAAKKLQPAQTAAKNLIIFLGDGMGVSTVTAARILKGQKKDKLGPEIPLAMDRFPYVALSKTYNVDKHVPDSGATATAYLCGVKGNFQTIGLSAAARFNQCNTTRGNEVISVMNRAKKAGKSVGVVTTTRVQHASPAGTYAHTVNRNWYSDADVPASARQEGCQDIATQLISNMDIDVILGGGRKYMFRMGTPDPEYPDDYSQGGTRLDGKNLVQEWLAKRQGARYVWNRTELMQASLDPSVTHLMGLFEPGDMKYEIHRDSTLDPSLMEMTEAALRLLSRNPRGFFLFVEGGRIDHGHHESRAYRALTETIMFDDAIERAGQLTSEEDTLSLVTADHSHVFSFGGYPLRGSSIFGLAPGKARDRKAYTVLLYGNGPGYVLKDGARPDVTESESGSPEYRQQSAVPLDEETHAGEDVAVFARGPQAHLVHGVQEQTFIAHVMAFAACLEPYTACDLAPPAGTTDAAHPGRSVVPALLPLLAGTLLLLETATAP
* hit, by the source's call; · = no result shown. Rule as the data show it, unless noted: active = inhibition above about 30%; inactive = the rest.

SMILES | Cav32 inh | D1 allo mod | PostGolgi ctrl | hDAT+cocaine | PostGolgi yeast | PLAP activator
Cn1c(=O)[nH]c(=O)c2c1nc(N1CCCCCC1)n2CCN1CCCCCC1 | 0.659 | 0.38 | 9.9 | 0.272 | -0.9 | ·
CCOC(=O)C1CCCN(S(=O)(=O)c2ccc(OC)cc2)C1 (stereo not drawn) | -0.029 | · | 12.7 | -0.436 | 9.1 | 1.4
CC1CC(C)CN(C(=O)CSCC(=O)Nc2nc(-c3cccs3)cs2)C1 (stereo not drawn) | · | · | 71.7* | · | 5.1 | 1.3
COC(=O)c1ccc2c(c1)NC(=O)C1CCCN21 (stereo not drawn) | -4.26* | 0.598 | 9.8 | -0.384 | 1.1 | ·
Cc1ccc2nc(SCC(=O)N3CCOCC3)[nH]c2c1 | 0.147 | · | 6.8 | 0.256 | 1.1 | 1.2
COc1ccc(C(=O)n2ccc(C)n2)cc1Br | · | -1.77 | 5.5 | · | -6.8 | 0.9
COc1cc(C2C3CN(C)CC=C3C(C#N)=C(N)C2(C#N)C#N)ccc1OC(C)C (stereo not drawn) | 0.252 | -4.87* | 7.7 | 0.925 | 2.9 | 1.4
CCC(=O)Nc1ccc2oc(-c3ccccc3Br)nc2c1 | 0.166 | -0.292 | 26.1 | 0.803 | -3.0 | 1.1
O=C(/C=C/c1ccccc1)CC(O)(c1ccccc1)C(F)(F)F (stereo not drawn) | -3.07 | · | 70.5* | 0.634 | 5.6 | 0.7
O=C1N=C(N2CCOCC2)SC1=C1CCCCC1 | -0.618 | 0.554 | 1.1 | 0.375 | 0.2 | 1
Cc1ccc(Nc2nc(N)nc(CSc3nc4ccccc4s3)n2)cc1 | · | · | 51.4* | · | 1.8 | 1.4
Cn1c(/C=N/c2nc3ccccc3[nH]2)nc2ccccc21 | 0.0476 | 0.448 | 6.1 | -2.45* | -1.4 | 1
O=C(/C=C/Nc1cccc(O)c1)c1ccccc1 | -1.37 | -8.73* | 5.0 | 1.07 | -2.4 | 1
Cc1c(C(=O)N2CCN(c3ccc(F)cc3)CC2)sc2nc(-c3ccccc3)cn12 | · | -1.29 | -3.9 | · | -5.4 | 1.1
CN1CCN(c2ccc(NC(=O)c3ccccc3Br)cc2)CC1 | 1.05 | -4.56* | 20.9 | 0.595 | -1.7 | 1
Cc1ccc(C2CC(C(F)(F)F)n3nc(C(=O)NCCN4CCOCC4)cc3N2)cc1 (stereo not drawn) | 0.657 | -0.323 | -0.1 | 2.05 | -7.5 | 1.5
Cc1c(CCOC(=O)CC23CC4CC(CC(C4)C2)C3)sc[n+]1Cc1ccccc1 | 0.759 | · | 17.0 | · | 6.9 | 1.4
c1ccc(Cn2c(CNc3nc4ccccc4n3CCN3CCCCC3)nc3ccccc32)cc1 | -3.81* | · | · | -0.0745 | · | ·
COc1ccccc1CCNC(=O)c1ccoc1C | 0.00767 | 0.696 | 5.4 | -0.0476 | 18.0 | 0.8
COc1ccc(-n2nc([N+](=O)[O-])c(=NCCc3ccc(Cl)cc3)n2O)cc1 | · | · | 40.3* | · | 2.8 | 1
CC/C(=N\NC(=O)c1ccc(-c2ccccc2)cc1)C12CC3CC(CC(C3)C1)C2 | -0.81 | · | 1.5 | -0.319 | -5.8 | 0.9
N#CCSc1nnc(Cc2cccc3ccccc23)n1C1CCCCC1 | -5.72* | · | 26.5 | 0.728 | 0.0 | 1.4
Cc1nc(N2CCC(C)CC2)c2nnn(Cc3ccccc3)c2n1 | -1.23 | · | · | 3.08* | · | ·
CCOC(=O)N1CCN(C(=O)c2ccc3c(SCC(=O)O)c4c(nc3c2)CCC4)CC1 | 0.641 | · | -6.5 | -1.09 | 13.8 | 1.4
O=C(Nc1nnc(C2CC2)s1)c1cc(-c2ccccc2)nn1-c1ccccc1 | · | · | 24.6 | 0.55 | 39.4* | 1.9
SMILES | Cav32 inh | D1 allo mod | PostGolgi ctrl | hDAT+cocaine | PostGolgi yeast | PLAP activator
CC(C)(C)NC(=O)Cn1nnc(-c2ccc(Cl)cc2)n1 | -2.66 | 0.156 | 8.9 | -0.22 | -0.6 | 1
CCCC(C(=O)c1ccccc1)n1cncn1 (stereo not drawn) | 0.81 | 0.37 | -10.6 | -0.814 | 1.7 | 0.9
CCOC(=O)c1csc(NC(=O)CSc2nnnn2-c2ccc(OCC)cc2)n1 | -0.811 | -0.623 | 10.2 | -1.37 | -1.6 | 1
COC(=O)C(Cc1ccc(OC(=O)c2ccccc2C)cc1)N1Cc2ccccc2C1=O (stereo not drawn) | 0.057 | · | 17.6 | 3.3* | 14.7 | 1.4
COc1ccc(NC(=O)CC2SC(=NCc3ccccc3OC)NC2=O)cc1 (stereo not drawn) | -1.87 | -3.99* | 0.0 | -0.369 | -0.8 | 1
COc1ccc(NC(=O)COC(=O)c2c3c(nc4ccccc24)CCCC3)cc1 | -2.63 | · | 33.5* | 0.0942 | -0.5 | 0.8
Cc1ccc(NC(=O)CS(=O)CC(=O)N(c2ccc(C)cc2)C(C)C(=O)NC2CCCCC2)cc1 (stereo not drawn) | -7.29* | · | · | 2 | · | ·
Cc1cnc(C(=O)OCC(=O)Nc2oc(-c3ccccc3)c(-c3ccccc3)c2C#N)cn1 | -2.27 | 0.524 | 2.9 | 0.495 | -0.6 | 1.9
O=c1cc(-c2ccccc2)[nH]c2nc3ccccc3n12 | 0.316 | -6.49* | 18.5 | 0.269 | -6.1 | 1.3
CCCOC(=O)c1ccc(Oc2c(-c3ccc(OCC)cc3O)n[nH]c2C)cc1 | -0.199 | -0.0741 | 11.5 | 0.661 | -6.3 | 2.2*
O=C(CSc1nc2nc(-c3cccs3)cc(C(F)(F)F)c2c(=O)[nH]1)NCc1ccco1 | -3.97* | 0.141 | -0.9 | 0.567 | 11.2 | 1.1
COc1ccc(Cn2c(SCc3ccc(C)cc3)nc3cc(OC)c(OC)cc3c2=N)cc1Cl | -0.175 | · | 67.5* | -0.499 | 32.5* | 1.7
Cc1ccc(-c2noc(CCC(=O)NCCCN3CCN(c4ccc(F)cc4)CC3)n2)cc1 | -1.4 | -4.98* | 7.3 | 0.804 | -2.7 | 1.6
COc1cc(C)nc(N(Cc2ccccc2)S(=O)(=O)c2ccccc2)n1 | -3.11 | -0.0397 | 32.9* | 0.105 | -0.6 | 0.9
CC12CC(c3ccccc3O1)N(C(=O)c1ccco1)C(=S)N2c1ccccc1 (stereo not drawn) | -2.97 | · | 26.9 | -0.528 | 1.6 | 1.1
O=C(CSc1nc2ccccc2c(=O)n1Cc1ccco1)NCc1ccccc1 | -0.0545 | · | · | 0.267 | · | ·
C[C@H](O)CC1=C[C@H](O)[C@@H](C)OC1=O | 0.691 | · | · | -1.18 | · | ·
COc1cc2nc(=S)n3[nH]c(CCn4c(C)nc5ccccc54)nc3c2cc1OC | 3.32* | 0.963 | 19.4 | 0.434 | -3.5 | 1.2
Cc1occc1-c1nnc(SCC(=O)Nc2ccc(F)cc2)n1Cc1ccccc1 | -6.2* | 0.545 | 6.4 | -0.0639 | -13.7 | 1.1
Clc1ccc(CNCCC2=CCCCC2)cc1 | -1.83 | · | 6.0 | -0.0437 | 5.3 | 1.1
Cc1c(NC(=O)CSc2nnc(-c3cccc(Cl)c3)o2)c(=O)n(-c2ccccc2)n1C | · | 0.176 | 4.1 | 0.832 | 1.1 | 1.6
COc1cccc(NC(=O)N(CCCN2CCOCC2)C(C)c2cc3ccccc3o2)c1 (stereo not drawn) | 0.126 | · | 13.9 | -1.43 | -2.0 | 1.8
O=C(NC1CCCC1)C1CCCN1C(=O)Nc1ccc(Cl)cc1 (stereo not drawn) | 0.944 | -0.0871 | 16.9 | -0.451 | -2.7 | 0.8
COc1ccc(C(c2nnnn2C2CCCC2)N2CCc3ccccc3C2)cc1OC (stereo not drawn) | -3.97* | -0.00155 | 10.4 | 0.661 | -12.9 | 1.7
Cc1ccccc1NC(=O)CSc1nnc(-c2ccoc2C)n1CCc1ccccc1 | -2.55 | 0.977 | 5.9 | -0.31 | 1.4 | 1.2
O=C(COc1ccc(-c2ccccc2)cc1)N1CCN(C(=O)c2cccnc2)CC1 | -0.0464 | -1.91 | 4.5 | 0.362 | 4.1 | 1.6
COc1ccc(NC(=O)C2CCCN(c3c4c(nc5ncnn35)CCC4)C2)cc1OC (stereo not drawn) | 3.32* | 2.46 | 8.4 | 1.54 | 11.1 | 1.3
C[C@]12CC[C@@H]3c4ccc(O)cc4CC[C@H]3[C@@H]1CC[C@@H]2OC(=O)CCC(=O)O | -0.327 | -0.193 | · | 0.311 | · | ·

Assay outcomes as filed in PubChem BioAssay.
